# PubChem BioAssay (NCI)
# This is part of a sample that, as a whole, favours compounds with a hit. Of some 83,000 tested, about 20% had one in any assay.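 A percent growth of 40 corresponds to 60% growth inhibition; 0 means no net growth; -100 means all cells died. Active threshold: below 10.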 Unmarked numbers belong to inactive results. Calls of active or inactive are those of the source.
# Key:
# Assay in all cases: NCI-60 one-dose screen, 48 h (100 = growth as untreated, 0 = no growth, -100 = all killed)
# Conditions in all cases: 10 µM unless noted
# [1] = system: DU-145 prostate
# [2] = system: K-562 leukemia
# [3] = system: MALME-3M melanoma
# [4] = system: MDA-MB-231 breast
# [5] = system: RXF 393 renal
# [6] = system: SF-268 CNS
# [7] = system: SF-295 CNS
# [8] = system: SF-539 CNS
# [9] = system: UACC-257 melanoma
# [10] = system: M14 melanoma
# [11] = system: HCT-15 colon
# [12] = system: HT29 colon
# [13] = system: SNB-75 CNS
# [14] = system: SNB-19 CNS
# [15] = system: U251 CNS
# [16] = system: PC-3 prostate
# [17] = system: SK-MEL-5 melanoma
# [18] = system: UACC-62 melanoma
# [19] = system: LOX IMVI melanoma
# [20] = system: SK-MEL-28 melanoma
SMILES,growth [1],growth [2],growth [3],growth [4],growth [5],growth [6],growth [7],growth [8],growth [9],growth [10],growth [11],growth [12],growth [13],growth [14],growth [15],growth [16],growth [17],growth [18],growth [19],growth [20]
CCN(CC)CCOc1ccc(NC(=O)C(C(C)C)N2C(=O)/C(=C/c3ccc(Br)cc3)SC2=S)cc1 (stereo unspecified),73%,-64.8% (active),-34.4% (active),50.7%,71.6%,76.6%,101%,88.2%,93.5%,75.8%,-40.9% (active),-5.87% (active),66%,57.6%,71.7%,64.5%,89.2%,95.3%,62.9%,89%
O=S(=O)(Nc1ccc(-n2cnc3cc(-c4ccc(O)cc4)ccc32)cc1)c1ccccc1,105%,65.4%,100%,85.1%,103%,78.4%,87.9%,67.3%,106%,85.1%,87.2%,95.3%,88.1%,90.1%,65.2%,90.7%,66.8%,82.3%,81%,104%
O=C(NCCNc1nccc(-c2c(-c3cccc(F)c3)nc3sccn23)n1)c1ccc(Cl)cc1,71%,54.4%,34.9%,65.5%,72.9%,67.9%,73.8%,90%,76%,38.8%,40.1%,35.2%,63.5%,71.9%,66.1%,72.5%,33.6%,14.7%,43.4%,64.9%
Cc1nn(-c2ccccc2)c(Oc2c(Cl)cccc2Cl)c1/C=N/N=c1\sc2ccccc2n1C,67.7%,28.3%,81.6%,51.3%,54.7%,52.2%,54.3%,49.9%,71.3%,60.8%,25.3%,33.7%,86.4%,49.7%,28.5%,44.1%,20.2%,36.2%,26%,64.1%
COc1cccc2c1c1nc3cc(C)c(C)cc3nc1n2CCN(C)C,19.7%,6.22% (active),-12.1% (active),23.5%,30%,37.9%,20.1%,23.2%,8.52% (active),22.2%,13.1%,11%,34%,25.4%,25.9%,18.3%,10.7%,14.6%,1.15% (active),36%
C=C(C)[C@@H]1CC[C@]2(C(=O)N3CCN(C)CC3)CC[C@]3(C)[C@H](CC[C@@H]4[C@@]5(C)CC[C@H](OCCC#N)C(C)(C)[C@@H]5CC[C@]43C)[C@@H]12,92.5%,16.2%,118%,65.8%,47.4%,90.5%,115%,102%,107%,107%,90.6%,27.6%,99.5%,95.9%,43.9%,72.2%,94.8%,110%,53.5%,112%
COc1ccc(/C=N/NC(=O)c2cnn3c2NC(c2ccccc2)C3)cc1OC (stereo unspecified),81.1%,24.1%,76.4%,66%,78.2%,73.7%,36.3%,63.4%,77.9%,45.5%,41.8%,14%,51.6%,62.6%,54.4%,56.9%,66.7%,47.7%,56.5%,78%
C=C1C(=O)O[C@H]2[C@H]1CC/C(COC(=O)NCc1c[nH]c3ccc(Br)cc13)=C\CC[C@@]1(C)O[C@@H]21,-88.6% (active),0.98% (active),-45.4% (active),-52.7% (active),-87.7% (active),3.85% (active),60.9%,-36.9% (active),-39.6% (active),-40.8% (active),-70.2% (active),-76.6% (active),-5.16% (active),40.2%,3.96% (active),15.4%,-27.1% (active),-63% (active),-82% (active),-33.5% (active)
COc1ccc(C(C)=O)c(OC)c1,113%,118%,110%,102%,117%,111%,110%,103%,97.8%,108%,106%,92%,91.7%,100%,101%,,107%,96.1%,103%,
Cc1c(C(=O)NCCC(=O)NO)sc2ncnc(Nc3ccc(F)c(Cl)c3)c12,111%,113%,113%,103%,102%,96.5%,96.1%,98%,99.7%,105%,102%,104%,97.5%,98.9%,,104%,102%,102%,98.8%,112%
Cc1ccc(-c2[nH][nH]c(=O)c2-c2nc3ccccc3s2)cc1,111%,100%,96.5%,99.1%,101%,103%,101%,100%,104%,98.1%,99.1%,104%,79.4%,97.9%,103%,,102%,95.9%,95.7%,111%
Cc1cc(C)c(S(=O)(=O)Oc2ccccc2[N+](=O)[O-])c(C)c1,15.7%,22.1%,21%,33.2%,4.44% (active),37.2%,-7.8% (active),-8.46% (active),32.4%,14.2%,15.8%,3.94% (active),-18.4% (active),33.1%,,20.7%,6.18% (active),24.5%,43.4%,50.6%
O=C(/C=C(/C=C/c1csc2ccccc12)OB(F)F)/C=C/c1csc2ccccc12,28.5%,23.2%,9.2% (active),2.45% (active),-28.4% (active),5.79% (active),87%,40.8%,57.7%,8.88% (active),11.4%,15.7%,16.5%,48.2%,,20.3%,31.5%,6.2% (active),-3.05% (active),4.8% (active)
COc1cc2cc(CN3CCN(c4nccc(-c5ccc6ccccc6c5)n4)CC3)c(=O)[nH]c2cc1OC,74%,13.6%,103%,73.8%,81.8%,94%,101%,110%,77%,109%,21.2%,69%,104%,76.7%,,60.7%,85.4%,95.1%,90.2%,102%
N#CC1C(C#N)C2c3ccccc3C=CN2C1C(=O)c1ccc(Br)cc1 (stereo unspecified),97.8%,99.8%,100%,92.2%,105%,95.1%,96.8%,89.3%,103%,104%,95.9%,86.8%,90.5%,91.2%,100%,,90.8%,98.4%,92.2%,102%
CCCOc1ccc(/C=N/Nc2cc(C)nc3ccc(Br)cc23)cc1,86.8%,11.5%,112%,92.9%,83.4%,102%,81%,83.9%,98.7%,80.3%,-20.9% (active),26.5%,105%,101%,,87.6%,100%,96.1%,59.9%,102%
